Columns and labels:
[1] = tested on: U-2932; experiment: growth inhibition by drug alone (1 - RLU/untreated control) (fraction); higher = stronger inhibition; conditions: 177Lu-lilotomab satetraxetan 0 ug/ml
How it was run: (§1)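 Growth inhibition was calculated from RealTime-Glo RLU against untreated no-drug wells. Values equal 1 − RLU/mean of 48 untreated no-drug wells per plate, read daily from day 3 after 1 h at 37°C. RIVA and U-2932 cells, with or without 18 h pretreatment by a radiolabelled anti-CD37 antibody conjugate (~600 MBq/mg; 0.5 µg/ml RIVA, 1 µg/ml U-2932), were washed and plated at 3,000 cells/well on compound-printed plates at 10/100 nM (RIVA) or 10/1,000 nM (U-2932).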

[2] = tested on: RIVA; experiment: as above; conditions: 177Lu-lilotomab satetraxetan 0 ug/ml
How it was run: as §1

[3] = tested on: U-2932; experiment: growth inhibition by drug plus 177Lu-lilotomab satetraxetan (1 - RLU/untreated control) (fraction); higher = stronger inhibition; conditions: 177Lu-lilotomab satetraxetan 1 ug/ml
How it was run: as §1

[4] = tested on: RIVA; experiment: as above; conditions: 177Lu-lilotomab satetraxetan 0.5 ug/ml
How it was run: as §1

Structure (SMILES) | growth inhibition by drug alone ([1]; 10 nM, time (day): 3) | growth inhibition by drug alone ([1]; 10 nM, time (day): 4) | growth inhibition by drug alone ([1]; 10 nM, time (day): 5) | growth inhibition by drug alone ([1]; 10 nM, time (day): 6) | growth inhibition by drug alone ([1]; 1000 nM, time (day): 3) | growth inhibition by drug alone ([1]; 1000 nM, time (day): 4) | growth inhibition by drug alone ([1]; 1000 nM, time (day): 5) | growth inhibition by drug alone ([1]; 1000 nM, time (day): 6) | growth inhibition by drug alone ([2]; 10 nM, time (day): 3) | growth inhibition by drug alone ([2]; 10 nM, time (day): 4) | growth inhibition by drug alone ([2]; 10 nM, time (day): 5) | growth inhibition by drug alone ([2]; 10 nM, time (day): 6) | growth inhibition by drug alone ([2]; 100 nM, time (day): 3) | growth inhibition by drug alone ([2]; 100 nM, time (day): 4) | growth inhibition by drug alone ([2]; 100 nM, time (day): 5) | growth inhibition by drug alone ([2]; 100 nM, time (day): 6) | growth inhibition by drug plus 177Lu-lilotomab satetraxetan ([3]; 10 nM, time (day): 3) | growth inhibition by drug plus 177Lu-lilotomab satetraxetan ([3]; 10 nM, time (day): 4) | growth inhibition by drug plus 177Lu-lilotomab satetraxetan ([3]; 10 nM, time (day): 5) | growth inhibition by drug plus 177Lu-lilotomab satetraxetan ([3]; 10 nM, time (day): 6) | growth inhibition by drug plus 177Lu-lilotomab satetraxetan ([3]; 1000 nM, time (day): 3) | growth inhibition by drug plus 177Lu-lilotomab satetraxetan ([3]; 1000 nM, time (day): 4) | growth inhibition by drug plus 177Lu-lilotomab satetraxetan ([3]; 1000 nM, time (day): 5) | growth inhibition by drug plus 177Lu-lilotomab satetraxetan ([3]; 1000 nM, time (day): 6) | growth inhibition by drug plus 177Lu-lilotomab satetraxetan ([4]; 10 nM, time (day): 3) | growth inhibition by drug plus 177Lu-lilotomab satetraxetan ([4]; 10 nM, time (day): 4) | growth inhibition by drug plus 177Lu-lilotomab satetraxetan ([4]; 10 nM, time (day): 5) | growth inhibition by drug plus 177Lu-lilotomab satetraxetan ([4]; 10 nM, time (day): 6) | growth inhibition by drug plus 177Lu-lilotomab satetraxetan ([4]; 100 nM, time (day): 3) | growth inhibition by drug plus 177Lu-lilotomab satetraxetan ([4]; 100 nM, time (day): 4) | growth inhibition by drug plus 177Lu-lilotomab satetraxetan ([4]; 100 nM, time (day): 5) | growth inhibition by drug plus 177Lu-lilotomab satetraxetan ([4]; 100 nM, time (day): 6)
C#Cc1cccc(Nc2ncnc3cc(OC)c(OCCCCCCC(=O)NO)cc23)c1 | -0.0221 | -0.0137 | -0.0216 | 0.0129 | 0.966 | 0.973 | 0.975 | 0.978 | -0.19 | -0.225 | -0.209 | -0.242 | 0.881 | 0.779 | 0.749 | 0.672 | -0.132 | -0.086 | -0.0994 | -0.0508 | 0.971 | 0.977 | 0.981 | 0.984 | 0.365 | 0.467 | 0.495 | 0.496 | 0.935 | 0.924 | 0.926 | 0.923
Cc1nn(-c2ccccc2)c(C)c1C=NN1CCN(Cc2ccccc2)CC1 | 0.0133 | 0.025 | 0.0751 | 0.189 | -0.168 | -0.0669 | -0.0956 | -0.16 | -0.144 | -0.164 | -0.201 | -0.467 | -0.163 | -0.151 | -0.201 | -0.307 | -0.0548 | -0.0219 | 0.00875 | 0.104 | -0.251 | -0.05 | -0.0247 | -0.0474 | 0.275 | 0.414 | 0.437 | 0.459 | 0.295 | 0.4 | 0.397 | 0.389
CC(C)[C@H](C(=O)Nc1ccc(C(=O)NO)cc1)c1ccccc1 | 0.0244 | 0.00418 | -0.0183 | -0.000531 | 0.96 | 0.964 | 0.973 | 0.98 | -0.0258 | -0.0463 | -0.0451 | -0.103 | 0.935 | 0.907 | 0.897 | 0.884 | 0.037 | 0.0315 | 0.0282 | 0.152 | 0.961 | 0.969 | 0.978 | 0.985 | 0.524 | 0.584 | 0.602 | 0.599 | 0.939 | 0.934 | 0.937 | 0.94
CC(=O)c1c(C)c2cnc(Nc3ccc(N4CCNCC4)cn3)nc2n(C2CCCC2)c1=O | 0.0532 | 0.0389 | -0.0177 | -0.186 | -0.0353 | -0.0097 | -0.082 | -0.259 | -0.0338 | -0.0722 | -0.148 | -0.339 | -0.149 | -0.13 | -0.138 | -0.285 | -0.0112 | 0.0266 | 0.0227 | 0.0699 | -0.111 | -0.00616 | -0.0131 | -0.0632 | 0.392 | 0.527 | 0.548 | 0.545 | 0.281 | 0.427 | 0.426 | 0.392
O=C1CN2Cc3c(ccc(Cl)c3Cl)N=C2N1 [Anagrelide] | 0.0875 | 0.0814 | 0.0131 | -0.134 | 0.102 | 0.0873 | -0.0302 | -0.00421 | -0.0185 | 0.0438 | -0.0392 | -0.302 | -0.0533 | 0.019 | 0.0156 | -0.0326 | 0.101 | 0.141 | 0.208 | 0.23 | 0.0939 | 0.117 | 0.178 | 0.243 | 0.547 | 0.616 | 0.633 | 0.635 | 0.54 | 0.612 | 0.625 | 0.631
CC(c1cc2ccccc2s1)N(O)C(N)=O (centres undefined) [Zileuton] | 0.0373 | 0.016 | -0.0853 | -0.151 | -0.0669 | -0.0105 | -0.0851 | -0.12 | -0.0289 | -0.0441 | -0.104 | -0.421 | -0.161 | -0.195 | -0.186 | -0.323 | -0.00999 | 0.00112 | 0.025 | 0.0355 | -0.0574 | 0.0263 | -0.0233 | 0.0666 | 0.389 | 0.507 | 0.537 | 0.547 | 0.4 | 0.496 | 0.496 | 0.482
CC[C@@H]1C(=O)N(C)c2cnc(Nc3ccc(C(=O)N[C@H]4CC[C@H](N5CCN(CC6CC6)CC5)CC4)cc3OC)nc2N1C(C)C [BI6727 (Volasertib)] | 0.335 | 0.327 | 0.308 | 0.37 | 0.962 | 0.975 | 0.98 | 0.982 | 0.23 | 0.19 | 0.153 | 0.0282 | 0.943 | 0.962 | 0.969 | 0.971 | 0.255 | 0.307 | 0.34 | 0.465 | 0.917 | 0.946 | 0.965 | 0.977 | 0.631 | 0.702 | 0.726 | 0.726 | 0.939 | 0.964 | 0.975 | 0.981
CC(C)(C)c1cc(NC(=O)Nc2ccc(-c3cn4c(n3)sc3cc(OCCN5CCOCC5)ccc34)cc2)no1 [Quizartinib (AC220)] | 0.0329 | -0.0112 | -0.0203 | 0.0321 | -0.0933 | -0.0955 | -0.0983 | 0.0473 | -0.0494 | -0.0577 | -0.051 | -0.0533 | -0.339 | -0.307 | -0.369 | -0.46 | 0.0106 | 0.0631 | 0.109 | 0.208 | -0.105 | -0.0657 | -0.0306 | 0.182 | 0.463 | 0.533 | 0.557 | 0.567 | 0.27 | 0.368 |  | 
